Source: PubChem (several laboratories)
Rows were chosen to be rich in hits. Some 2.9% of all compounds tested hit in one or more screens of this group.
S1P4 ag = agonists of human S1P4 receptor; activation, % at 4.98 µM; O95977; 220,000 tested, 0.35% active; S1P4-expressing cell line, agonist reporter assay; AID 1509; in the data active = activation above about 11%;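 note: 0% = DMSO vehicle and 100% = reference agonist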
Target sequence (O95977 whole entry, looked up): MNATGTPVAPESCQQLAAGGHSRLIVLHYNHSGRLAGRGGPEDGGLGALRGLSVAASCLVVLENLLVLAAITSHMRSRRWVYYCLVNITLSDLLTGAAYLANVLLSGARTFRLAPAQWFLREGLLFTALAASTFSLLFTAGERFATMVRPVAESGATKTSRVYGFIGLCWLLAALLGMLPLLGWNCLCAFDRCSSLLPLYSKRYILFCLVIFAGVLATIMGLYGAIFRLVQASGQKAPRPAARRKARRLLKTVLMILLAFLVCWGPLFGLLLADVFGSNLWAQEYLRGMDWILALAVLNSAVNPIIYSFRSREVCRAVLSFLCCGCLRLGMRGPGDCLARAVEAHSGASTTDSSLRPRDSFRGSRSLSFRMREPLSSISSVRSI
HSF1 activator = increases HSF-1 driven luciferase reporter signal. NIH3T3-HGL HSF-1 luciferase reporter, MG132, 8 h; 100% = twice DMSO control signal. activation, % at 9 µM. 300,000 tested, 1.7% active;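 active = mean replicate activation of at least 50% with a set share of replicates each reaching 50%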;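 note: 0% = median of the neutral control wells and 100% = twice that signal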
S1P3 antag = antagonists of human S1P3 receptor | CHO S1P3 NFAT-BLA reporter, FRET fluorescence, antagonist mode | Q99500 | inhibition, % at 4.98 µM | 170,000 tested, 0.27% active;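 active = inhibition above the plate cutoff, the mean inhibition of test wells on that plate plus 3 SD, cut at about 28% in these data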;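 note: cells challenged with S1P at its EC80 of 0.8 µM; blue over green emission ratio from cleaved BLA substrate after 4 h stimulation; 0% = S1P-stimulated wells and 100% = unstimulated DMSO-only wells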
S1P4 antag = human S1P4 receptor antagonism; 220,000 tested, 0.26% active; O95977; S1P4-expressing cells, antagonist mode, reporter read-out; inhibition, % at 4.98 µM; in the data active = inhibition above about 29%;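 note: 0% = wells stimulated with agonist and 100% = vehicle wells without agonist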
Hsp70 act = Hsp70 transcriptional activation, primary screen. HeLa Hsp70 promoter luciferase reporter, luminescence; scaled: vehicle 0, proteasome-inhibitor control 100%. AID 1203. 200,000 tested, 0.04% active. activation, % at 10 µM;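 active = activation above the mean across all tested compounds plus 3 SD, cutoff set per campaign, cut at about 5.5% in these data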;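 note: 100% = MG132 at 30 µM as the positive control and 0% = DMSO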
HSF1 inhib = HSF1 inhibition; NIH3T3-HGL HSE-luciferase, MG132-induced, luminescence 8 h; active compounds read low; activity change, negative = inhibition, % at 7.5 µM (by protocol); 300,000 tested, 0.77% active; AID 2098;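 active = more than half of replicate wells show activity change below -50%, luminescence cut by over half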;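 note: luciferase reports HSF-1 transcriptional activity via heat shock element; 0% = median of DMSO wells and -100% = zero luminescence signal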
* hit, by the source's call; ? = inconclusive; / = not tested or not shown.

SMILES	S1P4 ag	HSF1 activator	S1P3 antag	S1P4 antag	Hsp70 act	HSF1 inhib
Cc1cc(C(=O)Nc2ccccc2C(=O)O)c(C)o1	/	-8	/	/	/	-2
Cc1ccc(C(=O)Oc2oc(-c3ccccc3)nc2C=Nc2ccc(N(C)C)cc2)cc1	-1	144*	-6	16	0	89
O=C(Nc1nnc(-c2ccccc2F)s1)C1CCN(S(=O)(=O)c2ccc(Cl)cc2)CC1	0	/	-8	-10	0	/
Cn1c(=O)c2ccccc2n(Cc2cccc(F)c2)c1=O	/	1	/	/	/	-1
Cc1ccc(NC(=O)C(OC(=O)c2ccc(NC(N)=O)cc2)c2ccccc2)cc1Cl (stereo not given)	4	26	-5	-17	0	0
Cc1cccc(NC2CCCCC2NS(=O)(=O)c2ccccc2)c1 (stereo not given)	/	0	/	/	/	0
Cc1ccc(C(=O)NNC(=S)NC(=O)c2ccccc2)cc1	/	-2	/	/	/	0
O=C(COC(=O)c1ccc(O)cc1O)Nc1ncc(Cl)cc1Cl	/	14	/	/	/	-4
O=C(CC1C(=O)N(Cc2ccccc2)C(=S)N1CCN1CCOCC1)Nc1ccc(F)cc1 (stereo not given)	3	61*	1	7	0	20
CCn1cc(CNC(=O)C2CCC(=O)N(Cc3ccc(Cl)cc3)C2)cn1 (stereo not given)	/	-16	/	/	/	-3
CCOC(=O)C1=C(N)Oc2cc(O)ccc2C1c1ccc(Br)cc1 (stereo not given)	/	14	/	/	/	6
CCOC(=O)/C(=C/c1ccc(OC(=O)c2ccccc2)cc1)C(C)=O	0	77*	-1	-16	0	73
Cc1ccc(Cl)cc1-n1c(SCC(=O)NCCC2=CCCCC2)nc2n[nH]c(C)c2c1=N	/	56*	/	/	/	33
CCCCCCOC(=O)c1ccc(OC(=O)c2cccnc2)cc1	2	58*	/	-3	0	31
O=[N+]([O-])c1cc([N+](=O)[O-])c(Oc2c(F)ccc(F)c2F)cc1NN1CCCCC1	/	17	/	/	/	0
Cc1ccc2cc(CCNC(=O)c3cccs3)c(=O)[nH]c2c1C	-2	58*	-11	1	0	29
C=CCN=c1scc(-c2ccc(F)cc2)n1/N=C/c1ccccn1	-1	47	1	-9	0	27
Cc1ccc2nc(N3CCN(C)CC3)c(C=O)c(=O)n2c1	/	4	/	/	/	-2
CC(C)(C)C(=O)N/C(N)=N/c1nc2ccccc2o1	0	52*	6	-23	/	15
Cc1ccc(-n2nc3ccc(NC(=O)C(C)C)cc3n2)cc1	0	30	10	4	0	4
COc1cc(Cl)c(C)cc1NC(=O)CSc1ccccc1	-1	20	-12	-5	0	-2
Cc1cccc(NC(=O)c2cc(-c3cc(C)ccc3O)n[nH]2)c1	/	104*	/	/	/	55
CCCCN(C(=O)C1CC(=O)N(Cc2ccc(C)cc2)C1)c1c(N)n(CC(C)C)c(=O)[nH]c1=O (stereo not given)	/	-9	/	/	/	-3
COc1ccc(-n2ncc3c(NCCCN4CCOCC4)ncnc32)cc1	0	-59	17	-10	0	-55*
CC(C)[C@H](N)C(=O)NC[C@H]1CC[C@H](C(=O)N[C@@H](Cc2ccccc2)C(=O)O)CC1	/	-69	/	/	/	-63*
SMILES	S1P4 ag	HSF1 activator	S1P3 antag	S1P4 antag	Hsp70 act	HSF1 inhib
O=C(NC(=O)c1cccc(F)c1)OC[C@@H]1CCCN2CCCC[C@H]12	0	-84	-6	-17	0	-78*
COC(=O)CSc1nc2ccc(C)cc2cc1C#N	-1	80*	-7	-7	0	29
COc1ccc(Cl)cc1NC(=O)C/C(C)=N/NC(=O)Cc1ccccc1	-1	18	-3	-1	0	3
CN(C(=O)COC(=O)c1ccc(Cl)cc1N)C1CCCCC1	1	59*	-7	4	0	21
CCOC(=O)c1cnc(Nc2nc3ccccc3o2)nc1CSc1ncccn1	-3	-17	9	-19	0	-5
COc1cccc(NC(=O)C(=O)NCC2CCCN2S(=O)(=O)c2ccccc2)c1 (stereo not given)	/	56*	/	/	/	33
Cc1ccc(NC(=O)COC(=O)C2=COCCO2)cc1	0	4	-22	-4	0	1
Cc1ccc(OCc2nnc(SCC(=O)Nc3cccc4ccccc34)n2-c2ccccc2)cc1	6	73*	/	10	0	26
NC(=O)c1ccccc1N/C=C/C(=O)c1ccc(Cl)cc1Cl	0	66*	/	-23	0	20
C1=C(c2ccccc2)CCN(c2ncnc3nc[nH]c23)C1	1	-79	-15	-1	0	-75*
O=c1c2ccccc2nnn1CSc1ccccc1F	0	82*	6	-12	0	29
O=C(NCc1ccc(Cl)cc1Cl)Nc1ccccc1	/	71*	/	/	/	38
O=C(Nc1ccc(Cl)cc1)C1C2CCCCC21 (stereo not given)	/	79*	/	/	/	36
Cc1ccc(N2Cc3ccccc3OC(C)C2=O)cc1 (stereo not given)	3	55*	-29	5	0	27
Cc1cc(C)n(CC(=O)N2CCCC(N3CCN(c4ccc(F)cc4)CC3)C2)n1 (stereo not given)	/	12	/	/	/	-5
O=C(NCc1ccc2c(c1)OCO2)c1ccccc1Cl	/	21	/	/	/	0
CN(C(=O)/C=C/c1ccccc1)C1CCCCC1	/	?	/	/	/	32
Cc1ccc(-n2c(C)cc(C(=O)COC(=O)c3ccc[nH]c3=O)c2C)cc1C	0	-20	-10	-26	0	-14
COc1cc(/C=N/NS(=O)(=O)c2ccc3ccccc3c2)ccc1OCc1ccc(C(=O)O)cc1	2	-78	-5	8	/	-74*
Cc1ccc(C(=O)Nc2ccc(Cl)cc2C)c(Cl)c1	-1	67*	-26	1	0	49
O=C(O)c1cccnc1Sc1ccc(Br)cc1	/	7	/	/	/	0
COc1ccc(N(C)C(=O)Cn2c(=O)oc3ccccc32)c(OC)c1	/	-3	/	/	/	-9
Nc1c(C(=O)c2ccccc2)sc2nsc(SCCN3CCOCC3)c12	0	60*	0	10	/	24
COc1ccc(NC(=O)CSc2nnc(C3CCCCC3)n2N)cc1	0	4	-2	5	/	-2
CC1(C)Cc2c(C#N)c(SCCC#N)nc(N3CCOCC3)c2CO1	/	-68	/	/	/	-61*
SMILES	S1P4 ag	HSF1 activator	S1P3 antag	S1P4 antag	Hsp70 act	HSF1 inhib
CCOC(=O)c1cc2c(=O)n3ccccc3nc2n(CCCOC)c1=NC(C)=O	8	/	/	-16	0	/
CCn1nc(C)cc1C(=O)Sc1cccc(Br)c1	0	-14	-11	16	/	-1
COC(=O)CCN(c1ccccc1)S(=O)(=O)c1ccc(OC)cc1	2	9	-9	-1	0	-1
C=C1SC(=Nc2ccccc2Cl)N(C(=O)c2sc3ccccc3c2Cl)C1(C)C	0	57*	1	-11	/	6
CCOc1ccc(N2C(=O)C(Cl)=C(Nc3ccccc3O)C2=O)cc1	1	67*	/	-10	0	44
COc1ccc(NC(=O)c2cc(CN3C(=O)c4ccccc4C3=O)ccc2OC)cn1	2	-74	2	-4	0	-67*
CCOc1ccc(NC(=O)C(C)NS(=O)(=O)c2ccc(NC(C)=O)cc2)cc1 (stereo not given)	-1	-74	-27	1	0	-67*
